Results: PubChem BioAssay AID463075 (University of Pittsburgh Molecular Library Screening Center, 2010)
Screen size: about 220,000 compounds; about 150 (0.068%) were called active. What follows is part of a selection rich in actives, with near analogues and random picks from the rest. A number with no mark means an inactive call.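 Rule for the calls: active = activation, meaning protection from cell death, of at least 50% relative to plate controls; inactive = activation below 50%.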

Assay: rescue of FADD-deficient Jurkat cells from TNF-alpha death – single concentration, primary screen (AID 463075);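 note: necroptosis triggered by 40 ng/mL TNF-alpha added together with compound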
Conditions: Jurkat FADD-/- TNF necroptosis rescue, ATP luminescence, 24 h; at 10 µM; hits give high values; 0 = TNF only, 100 = no-TNF cells

| SMILES | activation (protection from cell death) |
| --- | --- |
| O=C(Cc1ccccc1)N1N=C(c2ccncc2)CC1(O)C(F)(F)F (stereo not given) | -1.22% |
| O=C(Cc1cccc2ccccc12)NNC(=O)Nc1ccc(Cl)cc1 | 7.05% |
| COc1ccc(-n2c(C)nc3c(cnn3-c3ccccc3)c2=O)cc1 | -4.93% |
| FC(F)(F)c1cc(C(F)(F)F)c2ccc(N3CCN(c4ccccc4)CC3)nc2n1 | -0.212% |
| CN(C(=O)COc1ncnc2c1cnn2-c1ccccc1)C1CCCCC1 | -0.83% |
| O=C(O)c1n[nH]nc1-c1ccccc1 | -0.36% |
| CCOC(=O)C1=NN(c2ccc(Cl)cc2)/C(=C/C2=NCCc3cc(OC)c(OC)cc32)S1 | -2.32% |
| O=[N+]([O-])c1ccc(N/N=C2/CCCCC2c2ccccn2)c([N+](=O)[O-])c1 (stereo not given) | 2.74% |
| COC(=O)CCNC(=O)c1ccc2[nH]c(C)c(C)c2c1 | -0.237% |
| COc1ccc(Cl)cc1NC(=O)[C@@H]1CCCN1C(=O)c1cccs1 | 2.67% |
| Cc1cc([N+](=O)[O-])nn1CCCC(=O)Nc1cccnc1Cl | 0.812% |
| COc1ccc(C(=S)Nc2ccccc2)cc1 | -4.07% |
| CN(C)c1ccc(-n2cccc2/C=N/n2cnnc2)cc1 | 1.75% |
| Cc1ccc(NC(=O)c2cccs2)cc1S(=O)(=O)N(C)C | 1.75% |
| N#Cc1c(N2CCCCC2)nc(N)c2c(N)nc(SCC(=O)O)cc12 | -7.92% |
| COc1ccc(OCc2cn3c(C)cc(C)nc3n2)cc1 | 1.17% |
| O=C(O)c1ccccc1-c1ccccc1C(=O)NCc1cccnc1 | 0.395% |
| COc1ccc(-n2c(C)nn(CC3CC3)c2=O)cc1 | 68.3% (active) |
| C=CCNc1nc(N)c(C(=C(C#N)C#N)c2ccccc2)s1 | -6.24% |
| O=C(c1cccnc1)N(c1cc2sc(=O)oc2c2ccccc12)S(=O)(=O)c1ccccc1 | -6.46% |

| SMILES | activation (protection from cell death) |
| --- | --- |
| CC(C)Cc1ccc(C(C)C(=N)N)cc1 (stereo not given) | 0.316% |
| CCc1cccc(CC)c1NC(=O)COc1ccccc1C(=O)c1cc(C#N)c(=O)n(C2CCCCC2)c1 | 1.06% |
| Cc1ccc(C(=O)/C=C/Nc2ccc(S(=O)(=O)Nc3onc(C)c3C)cc2)cc1 | 1.49% |
| COc1ccc(CCN2C(=O)CC(N3CCC(C(N)=O)CC3)C2=O)cc1OC (stereo not given) | 1.77% |
| CCCN(CC(=O)Nc1ccc(C(N)=O)cc1)CC(=O)Nc1ccccc1C | 8.38% |
| OCC1(CCc2ccccc2)CCN(Cc2ccc3nsnc3c2)CC1 | 1.53% |
| COc1ccc(S(=O)(=O)Nc2ccc(F)cc2)c(C)c1C | -1.23% |
| Cc1ccc(CC2S/C(=C(/C#N)C(=O)N3CCOCC3)N(c3ccccc3)C2=O)cc1 (stereo not given) | -0.961% |
| O=C(Nc1ccccc1-c1ccccc1)c1cccs1 | -1.99% |
| Cc1cc(=O)oc2cc(OCC3CC(c4ccccc4Cl)=NO3)ccc12 (stereo not given) | -15.7% |
| Cc1nc2ccccc2nc(=O)c1NNc1ccc([N+](=O)[O-])cc1 | 3.59% |
| COc1ccc(NC(=S)N2N=CCC2c2ccccc2)cc1 (stereo not given) | 87.5% (active) |
| C/C(CC(C)C)=N\Oc1nc(C)cc(C)n1 | 1.02% |
| CCN(CC)c1ccc(C(=O)c2cnc(/N=C/N(C)C)s2)cc1 | 2.87% |
| C=CCNC(=O)c1sc(SC)cc1-c1ccc(Cl)cc1 | -2.68% |
| COC(=O)C1CCN(CC(N)=O)CC1 | 1.78% |
| COc1cccc(OCCCN2CCCCCC2)c1 | 1.03% |
| CC(C)c1nc(CNC(=O)CC2C(=O)NCCN2Cc2ccoc2)cs1 (stereo not given) | -0.307% |
| CCOC(=O)c1c(CC(C)C)csc1/N=C/C1=C(O)CCCC1=O | 2.28% |
| Clc1ccc(-c2cc(C3CCNCC3)[nH]n2)c(Cl)c1 | 4.13% |

| SMILES | activation (protection from cell death) |
| --- | --- |
| C=CCNC(=O)c1cc2nc(C3CC3)cc(C(F)F)n2n1 | 0.00242% |
| Cn1nccc1NC(=O)Nc1ccc(OC(F)(F)F)cc1 | 2.9% |
| O=C(Nn1cnc2ccccc2c1=O)c1ccc([N+](=O)[O-])cc1Cl | -1.3% |
| CNC(=O)c1nnc(Cc2ccc(Cl)cc2)o1 | 5.11% |
| CCc1ccccc1NC(=O)CN(c1ccc(OC)cc1OC)S(=O)(=O)c1ccccc1[N+](=O)[O-] | 0.342% |
| CCc1cccc(CC)c1NC(=S)Nc1ccc2cn[nH]c2c1 | -5.25% |
| c1ccc(-c2csc(N3CCc4ccccc4C3)n2)cc1 | -3.03% |
| Cc1csc(Nc2ccc(Cl)cc2)[n+]1-c1ccc(Cl)cc1 | 52.7% (active) |
| N#Cc1c(-c2ccc(Cl)cc2)c2c([nH]c1=S)CCCC2 | -2.48% |
| CC(C)N(C(=O)Cn1cc(SCC(=O)N2CCCC2)c2ccccc21)C(C)C | 1.35% |
| O=C(CC1C(=O)NCCN1Cc1ccc(-c2ccccc2)cc1)NCc1ccncc1 (stereo not given) | 0.134% |
| O=C(NC(=S)Nc1cccc(-c2ccc(CO)o2)c1)c1cccs1 | -0.171% |
| NS(=O)(=O)c1ccc(NC(=S)NC(=O)c2cccc(Br)c2)cc1 | -0.737% |
| CCc1ccc(C2C(C#N)=C(N)N(N3CCOCC3)C3=C2C(=O)CC(C)(C)C3)s1 (stereo not given) | 0.137% |
| CCCCN(C)CCNC(=O)CSCc1ccc(C)cc1 | 1.41% |
| CCc1cc(CNC(=O)CC2C(=O)NCCN2Cc2ccccc2C(F)(F)F)on1 (stereo not given) | 1.76% |
| Cc1c([N+](=O)[O-])c(N)nn1C | 0.221% |
| CC(C)CNC(=O)C(=O)NCc1ccccc1 | 1.96% |
| Cc1cccc(NC(=O)c2nc[nH]c2C(=O)NCC(=O)OCc2ccccc2)c1 | -9.45% |
| CCCCCCC12CCC(C(=O)O)(CC1)CC2 | -1.53% |
